Experimental findings from PubChem BioAssay (Tox21) are described below.

Inconclusive results are not listed. The source made the active and inactive calls. Calls follow the shape of the dose curve; as a rule, active = well fitted curve in the direction sought with a large enough effect in the repeat runs; inconclusive = weak or mixed curves; inactive = no such curve, though single readings can be large; an effect the other way counts as inactive or inconclusive.
% is scaled to controls: 0 for no effect and ±100 for the full control effect.

The nature of one assay: qHTS assay to identify small molecule antagonists of the TGF-beta/Smad signaling pathway - cell viability counter screen (AID 1346824). Also: nearly all actives have a fitted effect of over 50% in size. Particulars: SBE-bla HEK293T viability, CellTiter-Glo luminescence; series mostly up to 76.8 µM; viability change, negative = cytotoxic: at the top concentration. The procedure, abridged:
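Cytotoxicity counter-screen run in the same wells as the beta-lactamase Smad reporter read: CellTiter-Glo luminescence after 30 min at room temperature. HEK 293T SBE-bla cells had 5 hr compound exposure at 37 C with TGF-beta1 (0.25 ng/mL stock).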
In general terms: qHTS replaces the single test concentration by a dilution series.
`CCCCC(=O)N(C)C`: the “viability change, negative = cytotoxic” value was 5.75% (inactive).
On the same count and under the same terms, the figure for `O=c1[nH]c(=O)c2ccccc2o1` is 1.76% [at 35.3 µM] (inactive); for `CC(=O)OC(C)c1ccccc1` (stereo unspecified) it is 1.33% (inactive).
Same read-out and setting: the figure for `Cc1ccc(S(=O)(=O)NC(=O)NC2CCCCCCC2)cc1` is 1.62% [at 35.3 µM] (inactive); for `O=S1(=O)CCCC1` it is -7.78% (inactive); for `CCCOCCOCCOCCO` it is 0.464% (inactive).
Still for that read-out and setting: the figure for `CC(C)CCCC(C)CC=O` (stereo unspecified) is 1.44% (inactive); for `NCCc1ccn[nH]1` it is 0.58% [at 35.3 µM] (inactive).
For `CC(Cl)COP(=O)(OCC(C)Cl)OCC(C)Cl` (stereo unspecified), the “viability change, negative = cytotoxic” value is 2.54% (inactive).
Still for that read-out and setting: the figure for `Nc1ccc(S(=O)(=O)Nc2ccccn2)cc1` is 4.17% [at 35.3 µM] (inactive); for `NS(=O)(=O)c1ccc(Cl)c(S(N)(=O)=O)c1` it is -1.21% [at 35.3 µM] (inactive).
Same read-out and setting: the figure for `CC(C)C(=O)Nc1cccc(C(F)(F)F)c1` is -0.688% [at 35.3 µM] (inactive).
With `OC(CCN1CCCCC1)(c1ccccc1)c1ccccc1`, the “viability change, negative = cytotoxic” value is -0.804% [at 35.3 µM] (inactive).

A short description of another assay: qHTS assay to identify small molecule agonists of the TGF-beta/Smad signaling pathway - cell viability counter screen (AID 1346829). Also: top concentration of the series differs between compounds; nearly all actives have a fitted effect of over 45% in size. Particulars: SBE-bla HEK293T viability, CellTiter-Glo luminescence, 5 h; series mostly up to 76.8 µM; activity change, negative = cytotoxicity: at the top concentration. The procedure, abridged:
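Same-well cytotoxicity: CellTiter-Glo added after the 2 hr room-temperature beta-lactamase substrate step, luminescence measured 30 min later; cells had 5 hr of compound at 37 C.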
For `CO[Si](CCCCl)(OC)OC`, the “activity change, negative = cytotoxicity” value was -5.49% (inactive).
The same measure, in the same setting: under `c1ccccc1` stands 9.22% (inactive); under `CCCCC(CC)COC(=O)c1ccccc1` (stereo unspecified), -11.2% (inactive); under `COc1ccc(N=Nc2cc(C)c(N=Nc3ccc(S(=O)(=O)O)cc3)cc2OC)cc1`, -5.75% (inactive).
As for `Cc1ccc2c(c1)c1c3n2CCNC3CCC1` (stereo unspecified), the “activity change, negative = cytotoxicity” value was -13.7% [at 35.3 µM] (inactive).
Turning to `CCCCCCCCCCCCC1CO1` (stereo unspecified), the “activity change, negative = cytotoxicity” value is 0.572% (inactive).
On the same count and under the same terms, the figure for `CC(=O)Nc1ncc([N+](=O)[O-])s1` is 13.8% [at 35.3 µM] (inactive); for `C1=C\CC/C=C\CC/1` it is -14.4% (inactive); for `CCCCCN(CCCOC)C(=O)C(CCC(=O)O)NC(=O)c1ccc(Cl)c(Cl)c1` (stereo unspecified) it is 9.39% [at 35.3 µM] (inactive).
The same measure, in the same setting: under `CC(=O)/C=C/c1ccco1` stands 1.33% (inactive).
On the same count and under the same terms, under `C=CCOCC(O)CCl` (stereo unspecified) stands -15.6% (inactive).
Turning to `Nc1c(NC/C=C\COc2cc(CN3CCCCC3)ccn2)c(=O)c1=O`, the activity change, negative = cytotoxicity is 2.86% [at 15.8 µM] (inactive).
On the same count and under the same terms, under `Cc1nc(C)nc(N2C[C@@H](C)N(c3ccnc([C@@H](C)O)n3)[C@@H](C)C2)n1` stands -2.85% [at 35.3 µM] (inactive).
